# ALR inh = inhibitors of human sulfhydryl oxidase ALR. P55789. purified ALR, DTT oxidation, H2O2 HRP-luminol luminescence. 290,000 compounds, 3.8% hits. inhibition, % (no concentration beside the values);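 active = mean replicate inhibition above about 79%, with every replicate also reaching it, limit read from the data; inconclusive = only one of the two criteria met; inactive = mean below limit and not every replicate reaching it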
# Target sequence (P55789 whole entry, looked up): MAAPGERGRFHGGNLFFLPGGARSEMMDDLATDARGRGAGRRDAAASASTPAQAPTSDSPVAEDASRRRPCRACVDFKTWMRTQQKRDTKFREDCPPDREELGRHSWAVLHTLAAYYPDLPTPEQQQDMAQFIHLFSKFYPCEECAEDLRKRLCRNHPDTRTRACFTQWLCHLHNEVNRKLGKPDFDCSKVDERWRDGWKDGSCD
# rCAG binder = molecules binding r(CAG) RNA repeats. r(CAG) RNA repeat, TO-PRO-1 dye displacement fluorescence. inhibition, % at 3 µM. 370,000 compounds, 1.3% hits. AID 651821;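 active = inhibition above the plate cutoff, the mean of all test compounds on that plate plus 3 SD, cut at about 35% in these data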;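 also: 0% = DMSO alone and 100% = 100 µM mitoxantrone as full dye displacement; higher means more dye released from RNA so lower well fluorescence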
# Rtt109 Vps75 = blocks Candida albicans Rtt109/Vps75 acetyltransferase activity | inhibition, % at 34.9 µM | 330,000 compounds, 0.16% hits | AID 540336 | purified Rtt109/Vps75, ThioGlo CoA-SH fluorescence, 4 h;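 active = inhibition of at least 50% in every replicate; inconclusive = best replicate reaches 50% inhibition but some replicates fall short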
# Target sequence (Q5AAJ8 whole entry, looked up): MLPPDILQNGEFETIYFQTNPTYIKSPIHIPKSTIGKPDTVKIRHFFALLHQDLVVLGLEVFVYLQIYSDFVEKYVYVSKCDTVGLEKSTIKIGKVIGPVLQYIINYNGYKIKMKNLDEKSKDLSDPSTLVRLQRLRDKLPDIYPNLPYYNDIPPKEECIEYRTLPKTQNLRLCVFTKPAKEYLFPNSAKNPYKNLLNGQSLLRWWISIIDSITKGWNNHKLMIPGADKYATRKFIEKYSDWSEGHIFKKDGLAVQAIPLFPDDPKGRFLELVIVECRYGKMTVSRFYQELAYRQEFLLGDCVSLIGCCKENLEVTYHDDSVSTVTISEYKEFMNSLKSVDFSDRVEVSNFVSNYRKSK
# LANA-H2B inh = blocks KSHV LANA binding to histone H2A/H2B; Q9QR71; cell-free LANA-H2A/H2B peptide, fluorescence polarization; inhibition, % (test concentration not listed); 320,000 compounds, 0.6% hits; in the data active = inhibition mostly above about 10%, no sharp cut-off; inactive = mostly below about 6.7%
# ABHD5-PLIN5 inh = blocks binding of human ABHD5 to perilipin-5 | Q00G26+Q8WTS1 | 360,000 compounds, 0.78% hits | inhibition, % at 4 µM | Split G. princeps luciferase complementation, luminescence, 4 h | AID 602281;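 active = inhibition above the mean inhibition across every tested compound plus 3 SD, cut at about 22% in these data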;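 also: 0% = DMSO only wells and the 100% control is not disclosed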
# PRMT1 FP inh = blocks human protein arginine methyltransferase 1; Q99873; recombinant PRMT1, activity-based probe fluorescence polarization; inhibition, % at 2.79 µM; 370,000 compounds, 1.3% hits; AID 652257;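 active = inhibition above about 21% made by adding two undisclosed values, limit read from the data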
# rCAG binder conf = r(CAG) RNA repeat binding, confirmation | shares compounds with rCAG binder | TO-PRO-1 dye displacement fluorescence | inhibition, % at 3 µM | 4,300 compounds, 70% hits;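 active = inhibition above a per-plate cutoff, the mean inhibition of sample wells plus 3 SD, cut at about 35% in these data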;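 also: loss of TO-PRO-1 fluorescence as compound displaces dye from 1x1 AA loop RNA; 0% = DMSO only wells and 100% = 100 µM mitoxantrone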
# DNA CAG counter = counter-screen for rCAG RNA binders: DNA CAG dye complex inhibitors; 4,300 compounds, 94% hits; inhibition, % at 3 µM; shares compounds with rCAG binder; d(CAG) DNA oligo TO-PRO-1 dye displacement, fluorescence;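 active = inhibition above its plate's cutoff, the mean test-well inhibition plus 3 SD, cut at about 4.8% in these data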;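 also: 0% = DNA dye mix with DMSO and 100% = 100 µM mitoxantrone; hits displace the dye from DNA and so lower well fluorescence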
# Active calls of the source: *; u = inconclusive; x = no result shown. Only some compounds are listed: those with a hit (about 5.9% of all), similar ones and a draw of the others.
SMILES,ALR inh,rCAG binder,Rtt109 Vps75,LANA-H2B inh,ABHD5-PLIN5 inh,PRMT1 FP inh,rCAG binder conf,DNA CAG counter
COc1cc(C2CC(c3ccccc3)=NN2c2ccccc2)ccc1OCC(=O)O (stereo not drawn),99*,41*,-134,5,-5,5,50*,15*
CC(=O)c1ccc([C@H](O)[C@H](C)C(=O)N(C)c2ccccc2)cc1,x,0,x,x,x,-2,x,x
O=C(Nc1ccc2c(c1)OCCO2)C(c1ccncc1)n1c(=O)c(-c2ccco2)nc2ccccc21 (stereo not drawn),x,16,x,x,11,6,x,x
Cc1ccc(C)c(S(=O)(=O)C(C#N)c2nc3ccccc3nc2N2CC(C)OC(C)C2)c1 (stereo not drawn),59,38*,-2,4,-3,0,75*,41*
CC(C)c1nn2c(N)c(/C=C3\C=Nc4ccccc43)c(=O)nc2s1,8,40*,x,-6,-2,1,41*,10*
CC1(C(=O)NS(=O)(=O)c2ccc(F)cc2F)CCN1C(=O)CCc1ccccc1 (stereo not drawn),x,3,x,x,-6,-2,x,x
COC(=O)CC1=NN(c2ccccc2)C(=O)/C1=C\c1ccc(OC)cc1,-10,42*,4,0,8,7,29,8.3*
COc1cc(/C=C2\S/C(=N/S(=O)(=O)Cc3ccccc3)NC2=O)c([N+](=O)[O-])cc1OC,21,78*,23,-3,4,7,71*,33*
CC(=O)NC(c1ccc(F)c(F)c1)c1nc(-c2cccc(F)c2)cs1 (stereo not drawn),x,2,x,x,0,0,x,x
C=C(C(=O)c1ccccc1)C(C)CC(=O)c1ccccc1 (stereo not drawn),11,-7,0,3,14,-6,x,x
O=C(N/N=C/c1cccnc1)c1cccc(N2CCCC2=O)c1,-10,-3,-6,4,4,2,x,x
O=C(CSc1nnc(-c2ccncc2)n1-c1ccc(Br)cc1)c1ccccc1,x,3,x,x,x,1,x,x
COc1cccc(NC(=O)Nc2nnc(CC(=O)Nc3ccccc3)s2)c1,-2,43*,-13,-5,3,2,32,21*
Cc1ccc2nc(N3C(=O)C(O)=C(C(=O)c4ccc(C)o4)C3c3ccco3)sc2c1 (stereo not drawn),2,31,13,x,4,15,x,x
O=C(N[C@@H](Cc1c[nH]c2ccccc12)C(=O)O)C1CCN(S(=O)(=O)c2ccc(Cl)cc2)CC1,-20,35*,-4,10,-4,-1,29,8.2*
CC(C)(C)c1ccc(O)c(/C=N\O)c1,-2,6,-4,-6,-9,2,x,x
Clc1ccc([C@H]2OC[C@@]3(CNCCN4CCOCC4)CS[C@H](c4ccc(Cl)cc4)N23)cc1,x,-1,x,x,x,6,x,x
Cc1noc(NS(=O)(=O)c2ccc(NC(=O)c3ccccc3NS(=O)(=O)c3ccc(F)c(F)c3)cc2)c1C,x,76*,2,x,5,-2,69*,30*
CC(C)C[C@@H](CN)NC(=O)c1nc[nH]c1C(=O)N[C@@H](CC(C)C)C(=O)CNC[C@H](C)NC(=O)c1nc[nH]c1C(=O)N[C@@H](CC(C)C)C(=O)O,x,x,-3,x,-1,x,x,x
Cc1ccc(N=Cc2cc3c(cc2[N+](=O)[O-])OCO3)cc1[N+](=O)[O-],-15,39*,x,-4,-4,25*,9,4.9*
C=CCOc1ccc(/C=C2\C(=N)N3N=C(S(=O)(=O)CC)SC3=NC2=O)cc1OC,17,36*,4,-1,-6,8,82*,42*
O=C(NCc1ccccc1)[C@@H]1CCCN1C(=O)[C@H]1CCCN1C(=O)c1c(F)cccc1F,x,-2,x,x,x,-1,x,x
Cc1nn(-c2ccccc2)c2sc(-c3nnc(SCC(=O)O)o3)cc12,4,46*,8,6,5,5,56*,15*
O=C(O)c1ccccc1C(=O)N(Cc1ccccc1)Cc1ccccc1,x,5,17,-1,-4,1,x,x
CCCC(=O)N1CCCC1(C)C(=O)Nc1cc(C)ccc1C (stereo not drawn),x,1,x,x,2,-1,x,x
SMILES,ALR inh,rCAG binder,Rtt109 Vps75,LANA-H2B inh,ABHD5-PLIN5 inh,PRMT1 FP inh,rCAG binder conf,DNA CAG counter
CCOC(=O)c1sc(NS(=O)(=O)c2cc(C)ccc2C)nc1C,25,44*,5,0,-8,-4,32,7.7*
CSc1ccc(C(O)c2ncc(-c3ccc(F)cc3)[nH]2)cc1 (stereo not drawn),x,3,x,x,-6,-3,x,x
CC1(C(=O)NS(=O)(=O)c2cccc(F)c2)CCN1C(=O)C1(c2ccc(Cl)cc2)CCC1 (stereo not drawn),x,42*,x,x,-7,1,31,6.7*
CCCOc1ccc(N2C(=O)CC(NCc3cccnc3)C2=O)cc1 (stereo not drawn),2,-1,11,-2,15,19,x,x
Cc1oc(-c2ccc(Cl)cc2)nc1CS(=O)CC(=O)NCc1ccc2c(c1)OCO2 (stereo not drawn),58,7,-6,-6,6,5,x,x
CCOC(=O)c1sc(NC(=O)Nc2ccc(F)cc2)nc1C,0,47*,1,-2,-4,4,34,23*
CCCCNC(=O)c1onc(CSc2ccccc2)c1C(=O)O,19,11,-14,1,1,6,x,x
CCCCCC(=O)N1C[C@@H](O)[C@H](n2cc(COC(=O)c3ccccc3)nn2)C[C@@H]1c1ccc(Cl)cc1,x,4,x,x,-11,3,x,x
NS(=O)(=O)c1ccc(-c2ccc(C=C3C(=O)c4ccccc4C3=O)o2)cc1,-11,1,-12,0,-1,2,x,x
O=C(CCN1C(=O)/C(=C\c2ccccc2F)SC1=S)Nc1ccc(C(=O)O)c(O)c1,28,94*,u,-2,3,6,84*,60*
O=C(Nc1ccc(S(=O)(=O)Nc2ncccn2)cc1)c1cccc(Br)c1,1,-1,3,2,6,-2,x,x
O=C(CN1C(=O)S/C(=C\c2ccccc2)C1=O)Nc1cc([N+](=O)[O-])ccc1O,49,80*,18,4,8,17,61*,24*
CC(C)(C)OC(=O)N1CCC2CCN(S(=O)(=O)c3ccccc3)CC21 (stereo not drawn),x,-1,x,x,x,1,x,x

# Bioassay records: PubChem, several laboratories
